# Screening data (PubChem BioAssay)
# GRIN3A LBD mod = binders of NR3A ligand-binding domain, primary screen, biophysical, differential scanning fluorimetry, uHTS | Glutamate receptor ionotropic, NMDA 3A (GRIN3A) ligand-binding domain | NR3A LBD differential scanning fluorimetry, Tm shift; 0% = protein alone, 100% = glycine-bound protein | Tm shift relative to glycine control, % at 25 µM | hit rate 2.5% among 340,000;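 active means melting temperature shift of at least 10% of the positive control shift, at one fixed dose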
# FAS TE block = FAS thioesterase domain inhibitors, primary screen, biochemical, fluorescence intensity, uHTS. hit rate 0.67% among 360,000. inhibition, % at 15 µM. recombinant FAS-TE, OMFH fluorogenic substrate, fluorescence endpoint. Fatty acid synthase (Homo sapiens), P49327;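 active means compounds whose normalised, plate-corrected inhibition of enzyme fluorescence in the single-dose primary screen is 50% or more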;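 further: 0% = DMSO with enzyme and 100% = substrate without enzyme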
# ADAM10 inh = human ADAM10 inhibitors, primary screen, biochemical, QFRET, HTS | hit rate 0.62% among 370,000 | inhibition, % at 7 µM | Disintegrin and metalloproteinase domain-containing protein 10 (Homo sapiens), O14672 | recombinant ADAM10, EDANS/DABCYL FRET peptide cleavage, 3 h;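 active means inhibition above a per-campaign cutoff equal to the mean of compounds falling between control-based bounds plus 3 SD, cut at about 20% in these data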;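 further: 0% = DMSO wells while the 100% control is not disclosed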
# ADAM17 inh = ADAM17 inhibitors, primary screen, biochemical, QFRET; hit rate 0.83% among 370,000; recombinant ADAM17, EDANS/DABCYL FRET peptide cleavage; inhibition, % at 6.95 µM;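 active means inhibition above the mean of compounds lying between control limits plus 3 SD, set per campaign, cut at about 8.5% in these data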;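 further: 0% = DMSO-only wells as the low control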
# Target sequence (P78536 215-824 limits assumed): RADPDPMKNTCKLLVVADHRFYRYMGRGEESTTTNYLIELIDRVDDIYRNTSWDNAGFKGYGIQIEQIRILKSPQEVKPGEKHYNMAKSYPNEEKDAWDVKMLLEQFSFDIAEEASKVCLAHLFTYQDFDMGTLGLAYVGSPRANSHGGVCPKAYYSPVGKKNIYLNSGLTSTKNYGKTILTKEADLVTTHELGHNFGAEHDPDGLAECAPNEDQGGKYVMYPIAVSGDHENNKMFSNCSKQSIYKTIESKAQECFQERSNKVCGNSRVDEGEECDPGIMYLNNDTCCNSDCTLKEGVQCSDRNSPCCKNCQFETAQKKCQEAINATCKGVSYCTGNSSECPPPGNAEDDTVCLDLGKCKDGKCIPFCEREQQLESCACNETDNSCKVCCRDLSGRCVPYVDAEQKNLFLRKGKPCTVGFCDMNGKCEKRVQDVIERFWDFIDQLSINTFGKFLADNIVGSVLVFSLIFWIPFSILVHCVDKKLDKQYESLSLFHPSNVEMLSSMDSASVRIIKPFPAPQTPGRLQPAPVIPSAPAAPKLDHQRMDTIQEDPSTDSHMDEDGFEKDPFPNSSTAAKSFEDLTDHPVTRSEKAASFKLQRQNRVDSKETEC
# aDG glyco act = activators of alpha-DG glycosylation, primary screen, uHTS, Pro5-aDG cells, AlphaScreen | alpha-DG glycosylation AlphaScreen (IIH6); 0% Pro5, 100% B10-LARGE cell signal | activation, % at 10 µM | hit rate 0.22% among 360,000 | AID 624168, 2012;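 active means activation of at least 8% versus controls, or a plate z-score of at least 8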;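 further: Pro5 are CHO cells carrying HIG-tagged alpha-DG that lacks glycosylation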
# * hit, by the source's call; i = inactive; x = no result shown. Hits are enriched below; roughly 4% of the tested compounds scored in any of these assays.
SMILES,GRIN3A LBD mod,FAS TE block,ADAM10 inh,ADAM17 inh,aDG glyco act
COc1ccc(NC(=O)c2ccc(NS(=O)(=O)c3cccc4cccnc34)cc2)cc1,2,3,2,0,0
CCOC(=O)c1[nH]c2ccc(F)cc2c1NC(=O)C1=COCCO1,20*,2,-27,-9,0
Nc1c(C(=O)Nc2ccccc2F)sc2nc(-c3cccnc3)ccc12,15*,0,-15,-6,0
CC1CCCN(CCSc2ccc(Cl)cc2)C1 (configuration not stated),0,-5,2,1,0
Cc1ccc2nc(-c3sc4nc(C)cc(C)c4c3N)[nH]c2c1,15*,-4,-136,-42,1
COCCN1C(=O)N(c2cccc(OC)c2)C(=O)C1CC(=O)Nc1ccc(Cl)cc1 (configuration not stated),1,3,3,-5,0
COc1ccc(C(=O)Nc2ccc3c(c2)Cc2ccccc2-3)cc1,17*,-11,-7,-6,1
COc1cc(OC)cc(C(=O)Nc2ccc(-c3nc4ccccc4o3)cc2)c1,20*,20,-42,-10,0
C#CCSc1nc(-c2ccccc2)cc(C(F)(F)F)c1C#N,-12,16,-20,-8,0
Cc1ccc(NCC(=O)N=Nc2c(O)[nH]c3ccc([N+](=O)[O-])cc23)cc1,-1,x,-4,-4,x
COc1ccc(-c2cc(C(=O)Nc3cc(OC)cc(C(=O)Nc4cccc(C(F)(F)F)c4)c3)[nH]n2)cc1,29*,4,-7,1,1
O=C(O)CC12C[C@H]3C[C@@H](C1)CC(n1ncc(N4CCN(c5ccccc5)CC4)c(Cl)c1=O)(C3)C2,7,-21,0,1,0
O=C(CN1C(=O)NC2(CCCCC2)C1=O)Nc1cc(C(F)(F)F)ccc1N1CCCC1,1,4,-6,2,0
O=C(NCC1CCCCC1)c1ccc([N+](=O)[O-])cc1,-3,16,-2,-1,0
Cc1nc2c([nH]c3ccc(Br)cc32)s1,15*,-32,1,-4,0
CS(=O)(=O)c1ccc(C(=O)OCC(=O)NC(=O)C2CCCCC2)cc1[N+](=O)[O-],19*,7,-4,-1,0
Cc1cc(C)cc(NC(=O)CCn2ccnc2)c1,-1,-4,-6,2,0
Cc1c(O)ccc(/C=N/Nc2nc(-c3cccnc3)nc3ccccc23)c1O,29*,3,5,-2,0
CCCCCCn1c(=O)c(-c2ccccc2)c(O)c2ccccc21,12*,-6,-7,-6,0
O=[N+]([O-])c1ccc(N=Nc2c(Cl)cc(O)cc2Cl)cc1,18*,29,17,5,-1
O=C(N/N=C/c1cccc(Cl)c1)C1CCCC1,-1,-1,5,0,0
Cc1cc(Cl)ccc1OCC(=O)Nc1ccccc1NS(=O)(=O)c1cccs1,14*,6,5,-3,0
CCc1nnc(NC(=O)CSc2nnc(CNC(=O)c3ccccc3)o2)s1,x,-8,-8,-2,1
CC(C)(C)OC(=O)N[C@@H](Cc1ccccc1)c1nnc(SCC(=O)c2ccc(Cl)cc2)o1,3,8,-5,2,0
C=CCn1c(SCC(=O)Nc2cc(C)on2)nc2sc(CC)cc2c1=O,-1,1,6,-2,0
SMILES,GRIN3A LBD mod,FAS TE block,ADAM10 inh,ADAM17 inh,aDG glyco act
CCOC(=O)c1ccc(NC(=O)CSc2nnc(NC(=O)c3ccc(S(=O)(=O)N4CCOCC4)cc3)s2)cc1,37*,-7,-9,-4,0
Nc1cc2c(cc1Cl)-c1ccc([N+](=O)[O-])cc1C2=NO,477*,-53,-5,1,0
Cc1nc2ccc(NC(=O)N(C)c3ccccc3)cc2s1,0,-10,-15,-6,0
c1ccc(CNc2nc(-c3ccccc3)nc3ccccc23)cc1,10*,35,15,6,0
O=C(c1ccc(NS(=O)(=O)c2cccs2)cc1)N1CCOCC1,11*,-3,-2,-1,0
CCN(CC)CCn1c2c(c(SCC(=O)Nc3ccc(C(C)C)cc3)nc1=O)CCCC2,0,2,-14,3,1
COc1ccc(NC(=O)c2ccc(NCCCN3CCOCC3)c([N+](=O)[O-])c2)cc1,14*,4,5,4,1
Cc1ccc2[nH]c3ccccc3c(=O)c2c1,-8,-2,i,i,1
Cc1ccc(C(=O)c2c[nH]c3c(F)cc(F)cc3c2=O)cc1,-2,-8,-1,2,0
O=C(N=Nc1c(O)[nH]c2ccc([N+](=O)[O-])cc12)c1ccccc1Cl,-5,2,-4,-5,0
CC(=O)Nc1ccc(C2CC(c3ccc(Cl)cc3)=NN2c2ccccc2)cc1 (configuration not stated),15*,20,-255,-148,1
O=C(Nc1cccc(OC(F)(F)F)c1)C1Cc2c(-c3ccccc3Oc3ccccc3)ccnc2O1 (configuration not stated),x,27,10,6,0
COc1ccc(-c2csc3ncnc(N4CCN(Cc5ccccc5)CC4)c23)cc1,14*,27,1,-3,0
CC(=O)c1ccc2c(c1)OCCOCCOCCOCCO2,4,-8,x,x,0
O=C(Nc1ccc(O)cc1)c1c(O)c2c([nH]c1=O)CCCC2,15*,1,-8,-10,0
CCCCc1ccc(NC(=S)NCc2cccc(OC)c2)cc1,11*,37,19,6,1
COc1ccc(-n2ccnc2SCC(=O)NCc2ccccc2)c(OC)c1,1,-3,3,-3,0
COc1ccc(C2=NN(C(=O)c3cccc([N+](=O)[O-])c3)C(c3cccc([N+](=O)[O-])c3)C2)cc1 (configuration not stated),-1,50*,5,0,0
O=C(Nc1cccc(S(=O)(=O)C(F)F)c1)c1ccc(S(=O)(=O)N2CCCCC2)cc1,-7,26,17,7,0
CCN1CCc2c(sc(NC(=O)c3ccc(S(=O)(=O)N(C)c4ccccc4)cc3)c2C(=O)NC)C1,6,-94,x,x,43*
CC1(C)Oc2ccc3ccc(=O)oc3c2/C(=C/Nc2ccccn2)C1=O,15*,29,-14,-11,0
CC(C)(C)CC(=O)NC(=S)Nc1ccccc1C(F)(F)F,14*,10,14,3,0
O=C(CCN1CCOCC1)NNC(=O)c1ccc([N+](=O)[O-])cc1[N+](=O)[O-],2,-2,-13,0,0
